Test results taken from PubChem BioAssay.
The source made the active and inactive calls. Unless noted, no rule for the calls is given here.

Tests used:
[1] = HepG2 liver cancer cell viability effects, profiling panel, resazurin fluorescence, 24 h, PK04 Diversity Set (AID 1172); conditions: higher = more signal
[2] = basal S. cerevisiae growth modulation, no modifier, primary screen, OD600, strain BY4716, 24 h, basal condition (AID 1173); conditions: OD600, 24 h, higher = more signal, called active from +8 up or from −8 down
[3] = MM1S myeloma cell viability, profiling panel, resazurin fluorescence, basal, 24 h, PK04 Diversity Set (AID 1174); conditions: higher = more signal, called active from +8 up or from −8 down;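 also: MM1S multiple myeloma cell line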
[4] = target: Dihydroorotate dehydrogenase (quinone), mitochondrial (Plasmodium falciparum (isolate 3D7)) (UniProt Q08210); test: PfDHODH enzyme inhibitors, primary screen, biochemical, C-terminal His tag, absorbance 600 nm (AID 1175); conditions: DCIP absorbance 600 nm, higher = more signal, called active from +8 up or from −8 down;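 also: recombinant parasite enzyme with a five histidine tag at its C terminus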
[5] = P. aeruginosa biofilm formation inhibitors, primary screen, strain PAO1, LB-PBS medium, absorbance 600 nm (AID 1176); conditions: P. aeruginosa PAO1 growth/biofilm, A600, 12 h; higher = more signal
[6] = S. cerevisiae RM11-1a growth modifiers, primary screen, strain RM11-1a, OD600, basal, 24 h (AID 1177); conditions: OD600, 24 h, higher = more signal, called active from +8 up or from −8 down;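 also: cultures grown under basal conditions with no added stressor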
[7] = E. coli acrAB mutant growth effects, primary screen, E. coli filamentation inducers, strain DRC39, OD650, 24 h (AID 1178); conditions: higher = more signal, called active from +8 up or from −8 down;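 also: growth measured as culture turbidity by optical density at 650 nm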
[8] = E. coli acrAB mutant growth effects, primary screen, E. coli filamentation inducers, strain DRC39, OD650, 48 h (AID 1179);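 also: screen aims at cell division blockers that make cells filament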; conditions: E. coli DRC39 delta-acrAB growth, higher = more signal, called active from +8 up or from −8 down
[9] = RPMI8226 myeloma cell viability, profiling panel, resazurin fluorescence, basal, 24 h, PK04 Diversity Set (AID 1180); conditions: higher = more signal;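 also: RPMI8826 multiple myeloma cell line at 5000 cells per well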
[10] = target: E3 ubiquitin-protein ligase XIAP (Homo sapiens) (UniProt P98170); test: XIAP binders, primary screen, biophysical, small-molecule microarray, fluorescence 635 nm (AID 1181); conditions: small-molecule microarray binding, higher = more signal;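 also: score merges 667 nm emission and signal to noise over triplicate slides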
[11] = system: XIP peptide (Xip251-270) binding; test: small-molecule binders of XIP peptide, primary screen, biochemical, small-molecule microarray, fluorescence 635/667 nm, 0.1 µg/mL protein (AID 1182); conditions: fluorescent protein binding, 635 nm, higher = more signal, called active from +8 up or from −8 down
XIP peptide (Xip251-270) = test: small-molecule binders of XIP peptide, primary screen, biochemical, small-molecule microarray, fluorescence 635/667 nm, 0.5 µg/mL protein (AID 1183); conditions: small-molecule microarray binding, fluorescence 635 nm; higher = more signal
[12] = Plasmodium falciparum growth inhibition, primary screen, strain 3D7, DAPI fluorescence, 100 nL (AID 1184);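 also: parasites grown inside human red blood cells in medium with human serum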; conditions: P. falciparum 3D7 growth, 3 d, higher = more signal
[13] = target: Homeobox protein Hox-A13 (Mus musculus) (UniProt Q62424); test: inhibitors of HoxA13-DNA binding, primary screen, biochemical, fluorescence polarization, labeled oligonucleotide (AID 1185); conditions: 15 min, higher = more signal, called active from +8 up or from −8 down
[14] = inhibitors of hydroxyurea-induced Chk1 phosphorylation, primary screen, imaging, HeLa, phospho-Chk1 antibody, percent positive cells (AID 1186); conditions: hydroxyurea-induced phospho-Chk1 immunofluorescence imaging, higher = more signal
[15] = inhibitors of hydroxyurea-induced Chk1 phosphorylation, primary screen, imaging, HeLa, phospho-Chk1 nuclear intensity (AID 1187); conditions: hydroxyurea-induced phospho-Chk1 immunofluorescence imaging, higher = more signal

Sequence of Homeobox protein Hox-A13 (Mus musculus) (Q62424 whole entry, looked up): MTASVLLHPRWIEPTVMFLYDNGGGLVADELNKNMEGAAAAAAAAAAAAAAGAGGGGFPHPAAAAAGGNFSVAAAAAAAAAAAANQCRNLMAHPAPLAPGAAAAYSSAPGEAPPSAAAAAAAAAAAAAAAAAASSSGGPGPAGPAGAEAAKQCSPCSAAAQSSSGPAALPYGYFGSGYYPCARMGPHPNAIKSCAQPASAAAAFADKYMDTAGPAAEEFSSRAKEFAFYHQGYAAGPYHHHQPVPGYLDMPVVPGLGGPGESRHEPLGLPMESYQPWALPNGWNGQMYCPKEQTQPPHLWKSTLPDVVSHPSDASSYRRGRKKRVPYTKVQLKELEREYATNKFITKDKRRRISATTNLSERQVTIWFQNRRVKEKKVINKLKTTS
Sequence of E3 ubiquitin-protein ligase XIAP (Homo sapiens) (P98170 whole entry, looked up): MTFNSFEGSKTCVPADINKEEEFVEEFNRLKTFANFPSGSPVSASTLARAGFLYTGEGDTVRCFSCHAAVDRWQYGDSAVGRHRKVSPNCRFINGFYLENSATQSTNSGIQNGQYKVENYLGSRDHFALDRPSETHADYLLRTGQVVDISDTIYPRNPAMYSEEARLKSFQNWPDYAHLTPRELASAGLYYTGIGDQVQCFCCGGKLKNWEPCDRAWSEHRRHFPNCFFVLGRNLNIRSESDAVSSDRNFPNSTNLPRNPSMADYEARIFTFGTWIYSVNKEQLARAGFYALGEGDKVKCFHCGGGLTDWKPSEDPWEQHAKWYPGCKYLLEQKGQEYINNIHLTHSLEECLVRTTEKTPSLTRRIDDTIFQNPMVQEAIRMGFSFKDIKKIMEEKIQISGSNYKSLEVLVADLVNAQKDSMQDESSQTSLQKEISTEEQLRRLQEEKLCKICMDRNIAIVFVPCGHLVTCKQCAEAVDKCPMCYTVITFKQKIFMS
Sequence of Dihydroorotate dehydrogenase (quinone), mitochondrial (Plasmodium falciparum (isolate 3D7)) (Q08210 whole entry, looked up): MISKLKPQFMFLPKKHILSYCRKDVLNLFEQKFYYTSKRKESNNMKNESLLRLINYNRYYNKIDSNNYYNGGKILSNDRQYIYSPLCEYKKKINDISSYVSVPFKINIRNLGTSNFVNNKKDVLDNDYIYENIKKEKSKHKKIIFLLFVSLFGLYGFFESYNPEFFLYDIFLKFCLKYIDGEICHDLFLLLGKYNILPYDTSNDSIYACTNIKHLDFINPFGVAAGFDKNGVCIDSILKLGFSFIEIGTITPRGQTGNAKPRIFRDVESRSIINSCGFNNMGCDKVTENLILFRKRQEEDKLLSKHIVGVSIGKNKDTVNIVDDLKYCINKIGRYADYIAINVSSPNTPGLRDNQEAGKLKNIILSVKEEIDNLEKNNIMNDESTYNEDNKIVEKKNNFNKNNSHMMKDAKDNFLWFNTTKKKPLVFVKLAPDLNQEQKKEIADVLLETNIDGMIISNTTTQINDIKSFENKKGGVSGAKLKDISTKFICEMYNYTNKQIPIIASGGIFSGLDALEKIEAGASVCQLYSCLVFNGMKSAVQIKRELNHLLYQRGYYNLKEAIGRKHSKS

With CC(=O)c1ccc(C(O)C2C=CC3C(=O)N(C)C(=O)C3N2NC(=O)OC(C)(C)C)cc1 (centres undefined) as the compound, how does the z-score [1] read?
The z-score was -1.69.

And the z-score [2]?
The z-score was 1.74 (inactive).

And the z-score [3]?
The z-score was -1.04 (inactive).

And the composite z-score [4]?
Its composite z-score is 0.625 (inactive).

And the z-score [5]?
Its z-score is 0.378 (inactive).

What about the z-score [6] of the same compound?
Its z-score is 0.845 (inactive).

What about the z-score [7] of the same compound?
The z-score was -0.9 (inactive).

What about the z-score [8] of the same compound?
Its z-score is -0.47 (inactive).

What about the z-score [9] of the same compound?
The z-score was -1.05.

What about the composite z-score [10] of the same compound?
The composite z-score was 0.155.

And the composite z-score [11]?
Its composite z-score is 2.44 (inactive).

And the composite z-score (XIP peptide (Xip251-270))?
The composite z-score was 0.763.

What about the z-score [12] of the same compound?
Its z-score is -0.29.

What about the z-score [13] of the same compound?
Its z-score is -1.11 (inactive).

What about the z-score [14] of the same compound?
The z-score was 0.976 (inactive).

And the z-score [15]?
Its z-score is 0.688 (inactive).

What does the source list for C=CCOC(=O)[C@@H]1[C@H]2C(=O)O[C@H](c3ccccc3)[C@H](c3ccccc3)N2[C@H](c2ccc(OCCOC(=O)[C@H]3C[C@H]4C(=O)NCC(=O)N4[C@H]3c3ccc(O)cc3)cc2)[C@@]12C(=O)Nc1ccc(I)cc12?
z-score [1]: -0.675; z-score [2]: 2.01 (inactive); z-score [3]: -0.349 (inactive); composite z-score [4]: -1.14 (inactive); z-score [5]: 3.08 (inactive); z-score [6]: 1.28 (inactive); z-score [7]: -0.0185 (inactive); z-score [8]: -0.282 (inactive); z-score [9]: -0.331; composite z-score [10]: -0.0669; composite z-score [11]: 1.34 (inactive); composite z-score (XIP peptide (Xip251-270)): 0.868; z-score [12]: -1.69; z-score [13]: 1.52 (inactive); z-score [14]: -0.804 (inactive); z-score [15]: -0.762 (inactive)

What does the source list for COC(=O)[C@@]1(CCC(=O)OC(C)(C)C)N=C(c2ccc(OCCCO)cc2)O[C@H]1c1ccccc1CN=[N+]=[N-]?
z-score [1]: 0.118; z-score [2]: 0.696 (inactive); z-score [3]: -1.79 (inactive); composite z-score [4]: 0.507 (inactive); z-score [5]: 0.563 (inactive); z-score [6]: 1.56 (inactive); z-score [7]: 0.224 (inactive); z-score [8]: -0.0915 (inactive); z-score [9]: -2.11; composite z-score [10]: 0.165; composite z-score [11]: 1.63 (inactive); composite z-score (XIP peptide (Xip251-270)): 0.512; z-score [12]: -2.27; z-score [13]: -1.11 (inactive); z-score [14]: -0.25 (inactive); z-score [15]: 0.0025 (inactive)

What does the source list for CCCCC(=C=CC[C@@H](O)c1cccc(OCCO)c1)C[C@@H](O)COCc1ccccc1?
z-score [1]: 0.161; z-score [2]: -2.28 (inactive); z-score [3]: -0.164 (inactive); composite z-score [4]: -2.23 (inactive); z-score [5]: 0.212 (inactive); z-score [6]: -2.76 (inactive); z-score [7]: 0.812 (inactive); z-score [8]: 0.577 (inactive); z-score [9]: 0.528; composite z-score [10]: -0.0561; composite z-score [11]: -0.0344 (inactive); composite z-score (XIP peptide (Xip251-270)): 0.713; z-score [12]: -1.1; z-score [13]: -4.82 (inactive); z-score [14]: -0.255 (inactive); z-score [15]: 0.827 (inactive)

With COC(=O)[C@@]1(Cc2ccc(OC)cc2)[C@H]2c3cc(C(=O)N4CCCC4)n(CCc4ccc(OC)c(Br)c4)c3C[C@H]2CN1C(=O)c1ccccc1 as the compound, how does the z-score [1] read?
Its z-score is -0.142.

What about the z-score [2] of the same compound?
The z-score was 0.775 (inactive).

What about the z-score [3] of the same compound?
Its z-score is -0.354 (inactive).

And the composite z-score [4]?
Its composite z-score is -0.844 (inactive).

What about the z-score [5] of the same compound?
Its z-score is 0.0539 (inactive).

And the z-score [6]?
Its z-score is -0.101 (inactive).

What about the z-score [7] of the same compound?
The z-score was -0.236 (inactive).

What about the z-score [8] of the same compound?
The z-score was -0.351 (inactive).

And the z-score [9]?
Its z-score is 0.282.

What about the composite z-score [10] of the same compound?
Its composite z-score is 0.312.

What about the composite z-score [11] of the same compound?
The composite z-score was -0.0245 (inactive).

And the composite z-score (XIP peptide (Xip251-270))?
Its composite z-score is -0.879.

And the z-score [12]?
The z-score was -1.17.

What about the z-score [13] of the same compound?
Its z-score is -4.39 (inactive).

And the z-score [14]?
The z-score was -0.299 (inactive).

And the z-score [15]?
Its z-score is -0.0792 (inactive).

Which z-score [1] does the source give for COc1cc(OC)c(C(O)C2C=CC3C(=O)N(c4ccccc4)C(=O)C3N2Nc2ccccc2F)cc1Br (centres undefined) here?
Its z-score is -0.384.

And the z-score [2]?
Its z-score is -1.22 (inactive).

And the z-score [3]?
Its z-score is -0.898 (inactive).

What about the composite z-score [4] of the same compound?
Its composite z-score is -0.92 (inactive).

And the z-score [5]?
The z-score was 1.32 (inactive).

And the z-score [6]?
Its z-score is 0.298 (inactive).

And the z-score [7]?
Its z-score is -0.529 (inactive).

What about the z-score [8] of the same compound?
The z-score was -0.595 (inactive).

And the z-score [9]?
Its z-score is -2.08.

And the composite z-score [10]?
Its composite z-score is 0.0245.

What about the composite z-score [11] of the same compound?
The composite z-score was 0.166 (inactive).

What about the composite z-score (XIP peptide (Xip251-270)) of the same compound?
Its composite z-score is 0.758.

What about the z-score [12] of the same compound?
The z-score was 1.74.

And the z-score [13]?
Its z-score is -1.47 (inactive).

And the z-score [14]?
The z-score was 0.195 (inactive).

What about the z-score [15] of the same compound?
The z-score was -0.0782 (inactive).

What does the source list for CC(C)CNC(=O)[C@@H]1c2ccccc2C(=O)N(Cc2ccccc2)[C@H]1c1ccc(CO)cc1?
z-score [1]: 0.768; z-score [2]: -0.21 (inactive); z-score [3]: -0.628 (inactive); composite z-score [4]: 0.13 (inactive); z-score [5]: 0.388 (inactive); z-score [6]: -0.232 (inactive); z-score [7]: 0.278 (inactive); z-score [8]: 0.0254 (inactive); z-score [9]: 0.19; composite z-score [10]: 0.0785; composite z-score [11]: 0.906 (inactive); composite z-score (XIP peptide (Xip251-270)): 0.0309; z-score [12]: -0.172; z-score [13]: -1.68 (inactive); z-score [14]: 0.212 (inactive); z-score [15]: -0.161 (inactive)

With CCCC[C@@H](O)C1=C(COC)Cn2c(=O)n(-c3ccccc3)c(=O)n2[C@H]1CO as the compound, how does the z-score [1] read?
The z-score was -0.603.

And the z-score [2]?
Its z-score is -1.86 (inactive).

What about the z-score [3] of the same compound?
Its z-score is -0.0278 (inactive).

And the composite z-score [4]?
Its composite z-score is -1.45 (inactive).

What about the z-score [5] of the same compound?
The z-score was -0.131 (inactive).

And the z-score [6]?
Its z-score is -2.03 (inactive).

And the z-score [7]?
Its z-score is 1.15 (inactive).

What about the z-score [8] of the same compound?
Its z-score is 1.06 (inactive).

What about the z-score [9] of the same compound?
Its z-score is -0.0456.

And the composite z-score [10]?
The composite z-score was -0.189.

And the composite z-score [11]?
The composite z-score was -0.698 (inactive).

What about the composite z-score (XIP peptide (Xip251-270)) of the same compound?
The composite z-score was -0.0217.

What about the z-score [12] of the same compound?
The z-score was 0.519.

What about the z-score [13] of the same compound?
The z-score was -0.879 (inactive).

What about the z-score [14] of the same compound?
Its z-score is -0.464 (inactive).

What about the z-score [15] of the same compound?
The z-score was 0.126 (inactive).

Which results are given for C=CCN1C(=O)[C@]2(O[C@H](CCn3cc([C@H](O)c4ccccc4)nn3)[C@@H]([Si](C)(C)c3ccc(OC)cc3)[C@@H]2C)c2cc(N3C(=O)c4cccc5cccc3c45)ccc21?
z-score [1]: -1.1; z-score [2]: 0.0523 (inactive); z-score [3]: -2.78 (inactive); composite z-score [4]: 0.739 (inactive); z-score [5]: 1.69 (inactive); z-score [6]: 0.88 (inactive); z-score [7]: 0.908 (inactive); z-score [8]: 0.591 (inactive); z-score [9]: -3.61; composite z-score [10]: 0.0435; composite z-score [11]: 0.767 (inactive); composite z-score (XIP peptide (Xip251-270)): 0.312; z-score [12]: -2.75; z-score [13]: -3.64 (inactive); z-score [14]: -0.65 (inactive); z-score [15]: -0.164 (inactive)
